# Bioassay records from PubChem BioAssay.
# VDR inh: vitamin D3 receptor (human) inhibition; P11473; VDR-SRC2-3 peptide fluorescence polarization, 2 h; Potency, µM, for inactives: max response, negative = inhibition, hits mostly inhibitors; 0.93% of 400,000 active
#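 Signal is fluorescence polarization, reporting how far test compounds block the interaction of VDR with the SRC2-3 coregulator peptide after a 2 h room-temperature incubation.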
# TrxR1 inh: inhibitors of rat thioredoxin reductase 1. Potency, µM (series often up to 114 µM), for the others: at the top dose activity change, negative = inhibition, actives largely listed as inhibitors. 1% of 390,000 active. recombinant rTrxR1, NADPH fluorescence consumption, selenite substrate. O89049; further: nearly all actives have a fitted effect of over 65% in size
# Target sequence (O89049 whole entry, looked up): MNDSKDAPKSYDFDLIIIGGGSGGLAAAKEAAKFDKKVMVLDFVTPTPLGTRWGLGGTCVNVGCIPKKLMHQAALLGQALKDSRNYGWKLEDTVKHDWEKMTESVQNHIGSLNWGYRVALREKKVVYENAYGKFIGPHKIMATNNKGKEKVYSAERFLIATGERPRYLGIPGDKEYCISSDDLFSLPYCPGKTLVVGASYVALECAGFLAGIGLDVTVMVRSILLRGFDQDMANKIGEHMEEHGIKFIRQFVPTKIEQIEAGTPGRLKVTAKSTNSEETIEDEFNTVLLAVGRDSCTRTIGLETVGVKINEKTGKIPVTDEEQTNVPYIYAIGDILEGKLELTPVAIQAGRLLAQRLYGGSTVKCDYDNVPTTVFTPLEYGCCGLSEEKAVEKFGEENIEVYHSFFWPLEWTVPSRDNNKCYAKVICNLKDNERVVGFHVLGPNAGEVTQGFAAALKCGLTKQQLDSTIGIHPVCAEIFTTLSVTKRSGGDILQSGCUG
#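 Rat TrxR1 (90 nM in the dispensed reagent) was pre-reduced with 400 uM NADPH for 5 min at room temperature, then incubated with compound for 15 min. After 400 uM selenite was added, NADPH fluorescence (Ex 340/Em 450 nm) was followed for 8 min.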
# GLS inh: inhibitors of human glutaminase (GLS). Potency, µM (highest dose often 45.5 µM), for inactives: at the top dose activity change, negative = inhibition, most hits filed as inhibitors. 0.21% of 410,000 active. GLS enzymatic activity, qHTS titration
#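 hKGA; 45 mM KH2PO4 pH 8.2 + 0.02% Tween-20; cpd via pin tool; 1 mM Gln soln; GluOx/HRP/Amplex Red; RT 30 min; fluor. t0 & final.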
# Sfp PPTase inh: blocks B. subtilis Sfp PPTase activity. Potency, µM, for the others: largest response in the series, negative = inhibition, hits mostly inhibitors. Biochemical Sfp PPTase activity, qHTS. Q9F4F7. 3.5% of 310,000 active;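 further: the enzyme is Sfp with the accession as filed and its product quenches rhodamine fluorescence; 0% = enzyme reaction without inhibitor and -100% = no enzyme wells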
#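 Sfp 15 nM + cpd, 15 min RT; start w/ rhodamine-CoA 5 uM, BHQ-2-YbbR 12.5 uM (final); 50 mM Hepes pH 7.6, 10 mM MgCl2, 0.01% NP-40, 0.01% BSA; read 525/598 nm at 0 and 30 min.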
# TrxR1 substrate: rat thioredoxin reductase 1 substrate activity. O89049. purified TrxR1 substrate turnover, NADPH consumption readout. Potency, µM (top dose mostly 114 µM), without a hit: at the highest dose activity change, negative = substrate turnover. 0.01% of 390,000 active. AID 588456; further: nearly all actives have a fitted effect of over 50% in size
#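 Rat TrxR1, dispensed at 90 nM, was prereduced with 400 uM NADPH (final) for 5 min at ~22 deg C, then incubated with compound 15 min before 400 uM selenite. A first-read NADPH fluorescence drop versus no-compound background flagged substrates.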
# GCN5L2 inh: blocks human GCN5L2 histone acetyltransferase; 0.21% of 390,000 active; AID 504327; GCN5L2 HAT assay, ThioGlo1 CoA-SH fluorescence; Q92830; Potency, µM (highest dose often 58.9 µM), for the others: at the highest dose activity change, negative = inhibition, usual class: inhibitors
#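 Preincubate 20nM GCN5L2 with compound 15 min, RT → add 50uM ThioGlo1 + 75uM H3(1-25) + 70uM acetyl-CoA → read fluorescence 0 and 20 min. Primary qHTS; fluorescent artifacts likely.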
# Active calls of the source: *; ? = inconclusive; . = no result shown; [ ] = dose if it differs, or a comment. A selection: hits, their analogues and other compounds. The true share with any hit is near 3.8%. The call rests on the fitted dose curve; in most records, active means well fitted curve in the direction sought with a large enough effect; inconclusive means small, poorly fitted or top-dose-only effect, or another doubt; inactive means no such curve, though single readings can be large; an effect the other way counts as inactive or inconclusive. Unless noted, on the % scale 0 is the no-effect control and ±100 the full control effect; potency means the concentration at half of the fitted maximal effect.
SMILES,VDR inh,TrxR1 inh,GLS inh,Sfp PPTase inh,TrxR1 substrate,GCN5L2 inh
CC(=NCCCNC1CCCCC1)C1=C(O)CC(C)(C)CC1=O,-10%,11%,11%,6%,3%,3%
O=C(CSC1=NCCS1)NCc1ccco1,20µM*,27%[57.1 µM],?,13%,3%[57.1 µM],2%
O=[N+]([O-])c1ccc(-c2ccn[nH]2)o1,-8%,3.5µM*,15%,-3%,2%[57.1 µM],-2%
CCN(Cc1ccccc1)C(=O)c1cccs1,.,.,0%,.,.,.
Cc1ccc(OCC(=O)Nc2cc(C(=O)O)cc(C(=O)O)c2)cc1C,18µM*,24%[57.1 µM],?,?,2%,-4%
CCCCN1C(=O)C(O)(CC(=O)c2ccc(C(C)(C)C)cc2)c2ccccc21 (stereo not drawn),-2%,-3%,2%,.,-3%,-13%
Cc1ccccc1-n1c(N)cc(=O)[nH]c1=S,-2%,-34%,8%,7%,3%,-3%
COc1ccccc1NC(CC(=O)c1ccccc1)C(=O)OCC(=O)c1ccc(Br)cc1 (stereo not drawn),-25%,71µM*,3%,4%,-6%,-8%
Cc1cc(=O)oc2cc(OCC(=O)Nc3ccc(S(=O)(=O)N(C)C)cc3)ccc12,-18%,6%,1%,-18%,79%,-4%
COc1ccc(N2C(=O)C3C(C2=O)C(C(=O)c2ccc(Cl)cc2)N2CCCC32)cc1 (stereo not drawn),-7%,-56%,-4%,28µM*,6%,-20%
O=C(O)c1ccc2cccc(O)c2n1,12%,13%[57.1 µM],-27%,2.8µM*,4%[57.1 µM],-4%
COc1ccc(NC(=O)CN(C)C(=O)c2sc3ccccc3c2Cl)cc1,4%,-6%,2%,.,-5%,-5%
COCOc1ccc(C=O)c(OCOC)c1,-1%,15%,-2%,.,0%,.
O=C(CC(c1ccccc1)c1ccccc1)Nc1ccncc1,2%,4%,-15%,6%,-9%,-11%
CNCc1ccccc1Sc1ccc(O)c(O)c1,?,32µM*,1%,?,-10%,-5%
CC(=O)Nc1ccc(Nc2nccc(C)n2)cc1,.,.,19%,.,.,.
Cc1ccc(Cn2c(C(C)Nc3nc(-c4ccc(Cl)c([N+](=O)[O-])c4)cs3)nc3cc(C(F)(F)F)ccc32)cc1 (stereo not drawn),-11%,12%,6%,.,1%,.
Cc1cccc(NS(=O)(=O)c2ccc3c(c2)[C@H]2C=CC[C@H]2[C@@H](c2ccc(F)cc2)N3)c1,6%,3%,6%,.,5%,-11%
C/C(=N\NC(=S)Nc1ccccc1C)c1ccc(O)cc1,?,29%[57.1 µM],10µM*,25µM*,12%[57.1 µM],-12%
CCN1/C(=C/c2ccc3ccccc3[n+]2CCCS(=O)(=O)[O-])C=Cc2cc(C)ccc21,-4%,11%,0%,-21%,-8%,4%
O=C(OCc1ccccc1)N1CCC2CC1c1cc(N3CCOCC3)ccc12 (stereo not drawn),-7%,1%,15%,.,-4%,.
CC1CCCC(C)N1/N=C/c1ccc(Cl)cc1 (stereo not drawn),5%,1%,17%,-8%,1%,-2%
CCOc1ccc2nc(NC(=O)c3ccccc3)sc2c1,?,-19%,1%,.,-4%,-8%
CC(=O)NC1C(OC(=O)/C=C/c2ccccc2)OC(COC(C)=O)C(OC(C)=O)C1OC(C)=O (stereo not drawn),2%,17%,-14%,1%,0%,3%
